Screening results from PubChem.
This is a sample that favours compounds with a hit; in the whole collection about 6.1% have one here.
D1 agonist: Allosteric Agonists of the Human D1 Dopamine Receptor: qHTS. 360,000 tested, 1% active. activation, % at 2 µM. D(1A) dopamine receptor (Homo sapiens), P21728. HEK293 T-REx D1 cells, calcium flux, agonist mode; in the data active means activation above about 30%
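Agonism was scored from calcium flux recorded over 180 s (1 read/s) after pintool compound addition, following a 10-cycle baseline. Cells were inducible force-coupled HEK293 TREx D1, plated overnight at 30 C and loaded with no-wash calcium dye.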
D1 antag: Antagonist of Human D 1 Dopamine Receptor: qHTS | activity change, negative = inhibition, % at 10 µM | D(1A) dopamine receptor (Homo sapiens), P21728 | HEK293 TREx D1 cells, calcium flux, dopamine EC80; active compounds read low | 360,000 tested, 3.2% active; in the data active means activity change below about -30%
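Tetracycline-induced HEK293 T-REx cells with force-coupled D1 receptor were loaded with a no-wash calcium dye. Compound was added after a 10 s baseline and read kinetically for 180 s; EC80 dopamine was then added and calcium flux followed another 180 s.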
ERG Ets-DNA blk: qHTS for Small Molecule Inhibitors of the ERG Ets/DNA interaction. Potency, µM (series often up to 76.9 µM), actives largely listed as inhibitors. 370,000 tested, 0.028% active. Transcriptional regulator ERG (Homo sapiens), P11308. fluorescence polarization, His-ERG Ets domain / labelled DNA; active means well fitted inhibition curve with a large enough effect in the polarisation, with a control signal flat; inconclusive means small, poorly fitted or top-dose-only effect, or effect the other way, or a change in a side signal; inactive means no such curve, though single readings can be large or run the other way; the % refers to the polarisation;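 further: polarization taken with two DNA probes labelled with fluorescein and Texas red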
Target sequence (P11308 whole entry, looked up, the tested form may be a part): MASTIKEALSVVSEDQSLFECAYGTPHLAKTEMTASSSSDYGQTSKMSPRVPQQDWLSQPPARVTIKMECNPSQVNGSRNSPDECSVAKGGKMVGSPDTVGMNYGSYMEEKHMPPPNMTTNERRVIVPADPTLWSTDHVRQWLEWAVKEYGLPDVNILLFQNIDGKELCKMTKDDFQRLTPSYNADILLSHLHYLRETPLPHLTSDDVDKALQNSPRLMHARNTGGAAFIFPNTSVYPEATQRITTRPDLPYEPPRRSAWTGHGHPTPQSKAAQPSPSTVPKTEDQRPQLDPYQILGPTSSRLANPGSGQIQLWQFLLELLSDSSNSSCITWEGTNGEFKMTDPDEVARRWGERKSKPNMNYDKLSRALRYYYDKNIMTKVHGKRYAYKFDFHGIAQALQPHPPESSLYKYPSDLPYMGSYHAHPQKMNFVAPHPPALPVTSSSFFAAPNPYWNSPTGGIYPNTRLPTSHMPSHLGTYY
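His-tagged ERG Ets domain (1 uM in the protein solution; 300mM KCl, 50mM Tris-HCl, 1mM EDTA, 1mM DTT, pH 7.5) received compound, then a probe mix of 5 nM fluorescein-DNA and 100nM Texas-615-DNA. Fluorescence polarization was read for both dyes.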
DRD3 antagonist: qHTS of D3 Dopamine Receptor Antagonist: qHTS. D(3) dopamine receptor (Homo sapiens), P35462. D3R cells, DiscoveRx beta-arrestin luminescence, antagonist mode; active compounds read low. max response, negative = inhibition, %. 360,000 tested, 2.5% active; in the data active means max response below about -50%; inconclusive means no clear call, values can overlap the other calls
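Cells expressing the human receptor were seeded at 1500 cells/well, incubated overnight at 37 degrees C in 5% CO2, then exposed to library compounds with dopamine controls for 90 minutes at 37 degrees C before luminescent detection.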
D1 PAM: Potentiators of Human D1 Dopamine Receptor: qHTS; D(1A) dopamine receptor (Homo sapiens), P21728; HEK293 TREx D1 cells, calcium flux, dopamine EC20 potentiation; potentiation, % at 10 µM; 360,000 tested, 0.036% active; AID 504651, 2011; in the data active means potentiation above about 30%
DRD3 agonist: qHTS of D3 Dopamine Receptor Agonist: qHTS; D(3) dopamine receptor (Homo sapiens), P35462; D3R DiscoveRx beta-arrestin cells, luminescence, 90 min; max activation, %; 410,000 tested, 0.58% active; in the data active means max activation above about 30%
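Agonist mode: compounds and dopamine controls were applied to plated cells for 90 min at 37 degrees C after an overnight attachment at 1500 cells/well. Luminescent read-out followed 30 - 60 minutes at room temperature with DiscoveRx detection reagent.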
Large screens that a line does not name were inactive; ! = a repeat was not active.

CC(C)c1ccc(C2N3CC4(C)CN2CC(c2ccccc2)(C3)C4=O)cc1 (stereo not given)	none (no result: DRD3 antagonist)
CCCOc1ccc(Br)cc1CSC(=N)N	D1 agonist 49
COc1ccc(-c2[nH]c(-c3ccc(Cl)cc3)nc2SCC(=O)NCC2CCCO2)cc1 (stereo not given)	none (no result: DRD3 antagonist)
Oc1cccc(Nc2nc(O)c(/C=C3\C=Nc4ccccc43)s2)c1	D1 agonist 34.3, DRD3 antagonist inconclusive
O=C(Oc1c(CN2CCOCC2)cc(Cl)c2cccnc12)c1ccccc1F	DRD3 antagonist -85
Cc1cccc(NC(=O)CSc2nc3c([nH]c4ccccc43)c(=O)n2C)c1	DRD3 antagonist -70
Cc1ccc(-c2nc3c(C)cc(Br)cn3c2Cc2cccc(F)c2)cc1	DRD3 antagonist -57 (no result: D1 agonist, D1 antag, ERG Ets-DNA blk, D1 PAM)
O=C(c1ccncc1)N1CCN(S(=O)(=O)c2ccc(OC(F)(F)F)cc2)CC1	none (no result: D1 agonist, D1 antag, ERG Ets-DNA blk, D1 PAM)
C[C@]12c3[nH]c4ccc(Cl)cc4c3CCN1C(=O)[C@@H](CC(=O)NCC13CC4CC(CC(C4)C1)C3)C[C@@H]2C(=O)N1CCOCC1	DRD3 antagonist -50 (no result: D1 agonist, D1 antag, D1 PAM)
COc1ccc(CCNC(=O)CN2C(=O)COc3ccc(S(=O)(=O)N4CCCC4)cc32)c(OC)c1	D1 antag -86!
Cc1cc(=O)n2c(n1)OC(CO)C2 (stereo not given)	none (no result: ERG Ets-DNA blk)
CCCn1nc2cc(C(=O)NCc3ccc4c(c3)OCO4)ccc2c1OCC	none
Cc1noc(C)c1COC(=O)c1cccnc1Cl	D1 antag -34
CC(C)CNC(=S)N1CCC(Cc2ccccc2)CC1	D1 antag -36
COCC1CCN(Cc2cn(C)nc2-c2cccc(Cl)c2)C1 (stereo not given)	D1 antag -42
Cc1c(C(=O)Oc2cc(N)n(S(C)(=O)=O)n2)cccc1[N+](=O)[O-]	none
Cc1ccc(OCCSc2nc3ccccc3n2CCC(=O)O)c(C(C)C)c1	DRD3 antagonist -52.4 (no result: D1 agonist, D1 antag, ERG Ets-DNA blk, D1 PAM)
O=C(Nc1ccc(Cl)cc1)Nc1ccccc1CC[N+](=O)[O-]	D1 agonist 35, D1 antag -39
COc1ccc([C@@H]2C[C@H](c3ccccc3)Oc3cc(OC)c(OC)c(OC)c32)cc1	none
O=C(C1CCN(S(=O)(=O)c2cccnc2)CC1)N1CCN(c2cccc(Cl)c2)CC1	D1 antag -83.2
O=C(CN1CCN(C2CCCCC2)CC1)c1c[nH]c2ccccc12	DRD3 antagonist -68.9
Cc1cc(=O)n2[nH]c(C)c(-c3ccccc3)c2n1	none
Cc1nc2c(c(C)nn2C(C)(C)C)c(C)c1CCC(=O)Nc1ccc(Br)cc1Br	none (no result: DRD3 antagonist)
COc1ccc(-c2c([C@H]3[C@H]4C=CC[C@@H](C)[C@@H]4C(=O)N3Cc3ccccc3)ccc3ccccc23)cc1	none
CCN(CC)CCOC(=O)C(c1ccccc1)c1ccccc1	DRD3 antagonist -67
COCCN(C(=O)Cn1c(C(F)(F)F)nc2ccccc21)c1c(N)n(Cc2ccccc2)c(=O)[nH]c1=O	none
C=CCSC1=N/C(=C/c2ccsc2)C(=O)N1c1ccccc1	D1 antag -58.3
COc1ccc(S(=O)(=O)N2CCCC(C(=O)Nc3ccc(OC)c(OC)c3)C2)cc1 (stereo not given)	D1 antag -31
COc1cc(-c2noc(-c3cc(C(C)C)[nH]n3)n2)cc(OC)c1OC	none (no result: DRD3 antagonist)
Cc1ccc(NC(=O)Cn2ncc(Cl)c(Cl)c2=O)cc1S(=O)(=O)N1CCCCC1	DRD3 antagonist -58 (no result: D1 PAM)
COc1cc(C2C(C(=O)Nc3ccc(C)cc3C)=C(C)Nc3nc(SCc4ccccc4)nn32)cc(OC)c1OC (stereo not given)	none (no result: DRD3 antagonist)
CC1CCCCC1NC(=O)COC(=O)c1ccc2ccccc2n1 (stereo not given)	none
